Bioassay records deposited in PubChem by National Center for Advancing Translational Sciences (NCATS).
An excerpt weighted towards active compounds, which were near 0.81% of everything screened.
TRHR agonist-1 = agonists of human TRH receptor. P34981. TRHR cells, calcium flux fluo-8, FDSS agonist mode. activation, % at 2 µM. hit rate 0.18% among 360,000. AID 493084; in the data active = activation above about 30%; also: 0% is about no effect
Target sequence (P34981 whole entry, looked up): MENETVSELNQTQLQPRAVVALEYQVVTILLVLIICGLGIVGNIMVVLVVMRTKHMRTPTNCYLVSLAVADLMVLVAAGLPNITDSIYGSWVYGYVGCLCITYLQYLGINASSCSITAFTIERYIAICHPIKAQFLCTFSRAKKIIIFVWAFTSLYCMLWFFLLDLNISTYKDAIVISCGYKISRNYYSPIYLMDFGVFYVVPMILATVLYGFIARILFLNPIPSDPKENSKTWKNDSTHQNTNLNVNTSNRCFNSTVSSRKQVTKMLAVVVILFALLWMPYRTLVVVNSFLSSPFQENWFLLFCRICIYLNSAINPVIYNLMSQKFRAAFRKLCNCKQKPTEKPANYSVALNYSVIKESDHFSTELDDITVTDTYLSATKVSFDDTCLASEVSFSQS
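Agonist-mode FDSS calcium read (Ex 480/Em 530, 1 s cycles) in 1536-well TRHR cells with fluo-8 dye, after 10-cycle baseline and 23 nL compound addition; TRH at EC20 (10 nM final) added afterwards for the enhancer phase.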
PTAP TSG101 blk = blocks PTAP/TSG101 interaction to inhibit HIV-1 budding | Fluorescence polarization, FITC-PTAP peptide / Tsg101 binding | Q99816 | 340,000 tested, under 10 active | Potency, µM (titrated, usually from 115 µM), inactives show top-dose activity change, negative = inhibition, actives largely listed as inhibitors; active = well fitted inhibition curve with a large enough effect in the main read-out, with a control signal flat, not every such curve was filed as active; inconclusive = small, poorly fitted or top-dose-only effect, or effect the other way, or a change in a side signal; inactive = no such curve, though single readings can be large or run the other way; also: potency is read from the fitted curve at half-maximal effect; % of control where 0% means no effect
Target sequence (Q99816 whole entry, looked up): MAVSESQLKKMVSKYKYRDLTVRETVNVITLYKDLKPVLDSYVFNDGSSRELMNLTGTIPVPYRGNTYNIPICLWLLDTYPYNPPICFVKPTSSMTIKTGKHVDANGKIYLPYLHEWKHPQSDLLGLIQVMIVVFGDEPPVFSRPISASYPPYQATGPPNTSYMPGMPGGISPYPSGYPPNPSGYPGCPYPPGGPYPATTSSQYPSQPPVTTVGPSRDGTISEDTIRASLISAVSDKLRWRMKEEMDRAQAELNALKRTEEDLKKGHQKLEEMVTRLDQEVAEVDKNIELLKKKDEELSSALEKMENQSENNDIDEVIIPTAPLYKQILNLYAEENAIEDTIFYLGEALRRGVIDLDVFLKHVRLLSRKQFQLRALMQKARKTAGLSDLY
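Tsg101 binding domain (10 uM final) was mixed with compound and a FITC-labeled PTAP peptide (50 nM final) in HEPES pH 7.5 buffer with NaCl, Tween 20, EDTA and TCEP; fluorescence polarization was read after 20 min at r.t.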
TRPML1 blocker = human mucolipin-1 channel inhibition; Q9GZU1; TRPML1-inducible cells, Ca2+ dye fluorescence, FDSS; hits give low values; inhibition of EC80 agonist-evoked calcium signal; activity change, negative = inhibition, % (test concentration not listed); hit rate 0.02% among 390,000; AID 624415; in the data active = activity change below about -50%; inconclusive = between about -30% and that limit;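 also: stimulus is agonist 54-4 at its EC80 concentration; % is scaled to controls: 0 for no effect and ±100 for the full control effect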
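Calcium fluorescence in TRPML1-DL cells induced overnight with Tet: a 110 s read after compound pin addition, then a 110 s antagonist read after challenge with 54-4 at 4 uM final (EC80).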
TRPML1 agonist = activates the human TRPML1 channel | Q9GZU1 | TRPML1-expressing cells, Ca2+ dye fluorescence, FDSS | activation, % (concentration not given with the values) | hit rate 0.12% among 410,000; in the data active = activation above about 50%; inconclusive = mostly about 30% to 49%; also: 0% is about no effect
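In this qHTS format, compounds were pin-transferred onto Ca8-dye-loaded TRPML1-DL cells induced with Tet overnight, and intracellular Ca2+ fluorescence was recorded kinetically for 110 s after a 10 s baseline. A subsequent 4uM final 54-4 (EC80) addition followed by a second 110 s read served as the antagonist phase.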
TRHR enhancer-1 = allosterically enhances the human TRH receptor. hit rate 0.66% among 360,000. TRHR cells, fluo-8 calcium fluorescence, EC20 TRH enhancement. P34981. enhancement, % at 2 µM; in the data active = enhancement above about 30%; also: 0% is about no effect
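TRHR-expressing cells loaded with fluo-8 calcium dye were read kinetically (ex 480/em 530) during compound addition, then stimulated with an EC20 of TRH (10 nM final). Enhancement of the Gq-mediated intracellular calcium response was scored.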
TRHR enhancer-2 = human TRH receptor allosteric enhancement confirmation | shares compounds with TRHR enhancer-1 | TRH receptor cell assay, enhancer confirmation qHTS | activity change, negative = inhibition, % at 46.1 µM | 970 tested, under 10 active | AID 493076;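 also: compound effect scored on response to added TRH at EC20 of 10 nM; 0% is about no effect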
TRHR agonist-2 = confirmation of human TRH receptor agonists | shares compounds with TRHR enhancer-1 | TRHR-expressing cells, agonist activation read-out | Potency, µM (top dose mostly 46.1 µM), for inactives: at the highest dose activation, most hits filed as activators | hit rate 8% among 970; also: potency is read from the fitted curve at half-maximal effect; 0% is about no effect; nearly all actives have a fitted effect of over 75% in size
* = called active by the depositor. Unless noted, calls follow the shape of the dose curve; as a rule, active = well fitted curve in the direction sought with a large enough effect; inconclusive = small, poorly fitted or top-dose-only effect, or another doubt; inactive = no such curve, though single readings can be large; an effect the other way counts as inactive or inconclusive.

What do the screens show for `CCOC(=O)C1=C(CNCCc2ccc(Cl)cc2)NC(=O)NC1c1ccc2c(c1)OCO2` (configuration not stated)?
TRHR agonist-1: 0.4; PTAP TSG101 blk: -2.2%; TRPML1 blocker: 14.3; TRPML1 agonist: 0.5; TRHR enhancer-1: 41.4*; TRHR enhancer-2: 7.0; TRHR agonist-2: inconclusive

Results for O=C(COC(=O)c1cc(S(=O)(=O)N2CCCCC2)ccc1N1CCOCC1)NCCc1ccc(F)cc1 ?
TRHR agonist-1: -0.4; PTAP TSG101 blk: -2.0%; TRPML1 blocker: 7.1; TRPML1 agonist: 2.4; TRHR enhancer-1: 30.8*

Results for CCOC(=O)c1nn(-c2ccc(OC)cc2)c(=O)c2c(NC(=O)Cc3ccccc3)scc12 ?
TRHR agonist-1: 0.5; TRHR enhancer-1: 0.6

How did CCOc1ccc(-c2csc3ncn(-c4ccc(OC)cc4)c(=O)c23)cc1 do in these assays?
TRHR agonist-1: -1.9; PTAP TSG101 blk: -2.2%; TRPML1 blocker: -0.3; TRPML1 agonist: -0.7; TRHR enhancer-1: 43.8*; TRHR enhancer-2: -3.1; TRHR agonist-2: 0.7%

How did CCC[N+](C)(C)c1ccc(/C=C/c2ccncc2)cc1 do in these assays?
TRPML1 agonist: 16.5

How did Brc1ccc(OCCN2CCOCC2)cc1 do in these assays?
TRHR agonist-1: 0.3; PTAP TSG101 blk: 0.6%; TRPML1 blocker: -15.7; TRPML1 agonist: -0.8; TRHR enhancer-1: 5.2

What do the screens show for `CCOC(=O)N1CCN(/[N+]([O-])=N/Oc2ccc(C(F)(F)F)cc2[N+](=O)[O-])CC1`?
TRPML1 blocker: -24.5; TRPML1 agonist: 1.3

How did C#CCN(C1CCCC1)S(=O)(=O)C=C do in these assays?
TRPML1 agonist: -0.6

How did COc1ccc(-c2cc(C(F)(F)F)c3c(n2)sc2c(O)cc(=O)[nH]c23)c(OC)c1 do in these assays?
TRHR agonist-1: 34.5*; PTAP TSG101 blk: inconclusive; TRPML1 blocker: -6.5; TRPML1 agonist: 4.8; TRHR enhancer-1: 8.3; TRHR enhancer-2: 4.4; TRHR agonist-2: inconclusive

How did O=C(c1cn(CC(=O)N2CCCCC2)c2ccccc12)C1CC1 do in these assays?
TRHR agonist-1: 0.2; PTAP TSG101 blk: -6.7%; TRPML1 blocker: -5.8; TRPML1 agonist: 0.0; TRHR enhancer-1: 50.6*; TRHR enhancer-2: -1.8; TRHR agonist-2: -0.5%

Results for O=S(=O)(c1c(F)cccc1F)N1CCN(S(=O)(=O)c2c(F)cccc2F)CC1 ?
TRHR agonist-1: 0.0; TRHR enhancer-1: 2.7

Results for CC(=O)Nc1cccc(C(=O)NCc2ccc3c(c2)CCN3C(C)=O)c1 ?
TRHR agonist-1: 0.7; TRPML1 blocker: 22.4; TRPML1 agonist: 0.6; TRHR enhancer-1: -1.2

What do the screens show for `COc1ccc(CCn2c(=S)[nH]c(=O)c3cccnc32)cc1OC`?
TRPML1 agonist: -1.1

Results for COc1cc(/C=c2\[nH]c(=O)/c(=C/c3cc(OC)c(OC)c(OC)c3)[nH]c2=O)cc(OC)c1OC ?
TRPML1 agonist: -0.7

Results for Cc1cc2c(s1)c1cnn(Cc3ccc(C)c(F)c3F)c(=O)c1n2C ?
TRHR agonist-1: 0.1; TRHR enhancer-1: 3.4

Results for COc1ccc([S+](=O)([O-])N2CCN([S+](=O)([O-])c3ccc4c(c3)OCCO4)CC2)c(OC)c1 ?
TRHR agonist-1: 1.4; TRHR enhancer-1: 4.7

How did O=C(O)c1sc2cc(C(F)(F)F)cnc2c1-c1ccccn1 do in these assays?
TRHR agonist-1: 0.4; PTAP TSG101 blk: 3.3%; TRPML1 blocker: -9.9; TRPML1 agonist: 0.2; TRHR enhancer-1: 8.3

What do the screens show for `C#CCn1c(=NC(=O)c2sc3ccccc3c2Cl)sc2cc(S(N)(=O)=O)ccc21`?
TRHR agonist-1: 0.8; PTAP TSG101 blk: -0.3%; TRPML1 blocker: -20.7; TRPML1 agonist: 0.2; TRHR enhancer-1: -3.2

What do the screens show for `COc1ccc(NC(=O)C2CCC(C(C)(C)C)CC2)cc1S(=O)(=O)N1CCCCC1` (configuration not stated)?
TRHR agonist-1: -0.7; PTAP TSG101 blk: 1.0%; TRPML1 blocker: -1.4; TRPML1 agonist: 83.8*; TRHR enhancer-1: -2.5

Results for O=c1c(O)c(-c2ccc(O)c(O)c2)oc2cc(O)cc(O)c12 ?
TRHR agonist-1: 5.9; PTAP TSG101 blk: 0.2%; TRPML1 blocker: 5.6; TRPML1 agonist: 0.6; TRHR enhancer-1: 62.6*

What do the screens show for `O=C(C[N+]1(CCO)CCOCC1)c1cccs1`?
TRPML1 agonist: -0.1

Results for CCn1c(CNC(=O)COc2ccc(C(C)C)cc2)nnc1SCC(=O)Nc1cc(F)ccc1C ?
TRHR agonist-1: -1.5; PTAP TSG101 blk: -8.7%; TRPML1 blocker: -11.9; TRPML1 agonist: 1.4; TRHR enhancer-1: 41.2*; TRHR enhancer-2: -2.5; TRHR agonist-2: 3.0%

How did COc1cc(C(=O)NC2CCCC2)c(Br)c(OC)c1OC do in these assays?
TRHR agonist-1: 0.0; PTAP TSG101 blk: -0.1%; TRPML1 blocker: 5.1; TRPML1 agonist: -1.0; TRHR enhancer-1: 49.1*; TRHR enhancer-2: -1.1; TRHR agonist-2: 4.9%

How did Cc1ccc(NC(=O)CN2CCc3ccccc3C2)cc1S(=O)(=O)N(C)C do in these assays?
TRHR agonist-1: 0.2; PTAP TSG101 blk: 0.5%; TRPML1 blocker: 20.0; TRPML1 agonist: 0.6; TRHR enhancer-1: 58.1*; TRHR enhancer-2: -3.8; TRHR agonist-2: 0.3%

How did O=C(Nc1ccc(S(=O)(=O)Nc2nccc(C3Cc4ccccc4C(=O)O3)n2)cc1)c1ccccc1 (configuration not stated) do in these assays?
TRHR agonist-1: 0.3; PTAP TSG101 blk: -5.3%; TRPML1 blocker: 18.6; TRPML1 agonist: 2.0; TRHR enhancer-1: 42.8*; TRHR enhancer-2: -4.7; TRHR agonist-2: 0.9%

Results for Cc1ccc(S(=O)(=O)N2CCN(CC(=O)Nc3ccc4c(c3)CCC4)CC2)cc1C ?
TRHR agonist-1: -0.1; PTAP TSG101 blk: 1.5%; TRPML1 blocker: -10.9; TRPML1 agonist: 2.0; TRHR enhancer-1: 44.0*; TRHR enhancer-2: -2.3; TRHR agonist-2: 3.9%

How did CC1CCCCN1C(=O)c1cnn2c1NC(=C1CC1)C=C2C(F)F (configuration not stated) do in these assays?
TRPML1 agonist: -0.7

What do the screens show for `COc1ccc(CNCc2ccccc2C(F)(F)F)cc1`?
TRHR agonist-1: -0.1; PTAP TSG101 blk: -2.1%; TRPML1 blocker: -13.2; TRPML1 agonist: 1.0; TRHR enhancer-1: -1.8
